The values that follow come from ChEMBL document CHEMBL3988442, “University of Dundee, Small-Polar-MMV Screening Library” (2021).

The whole screen tested about 48,000 compounds, of which about 13,000 (27%) showed an effect of 50% or more. Some of the results follow.

The test concerns Wolbachia pipientis. Nature of the test: Anti-Wolbachia Cell-Based Screen. It is filed as functional. Further details: scale not given: in the data most compounds retested in dose-response had high values. Conditions: 5 µM.
Take `COCC(=O)NC[C@H]1C[C@@H]2CCN1C[C@@H]2c1cc(-c2cccs2)nn1C`: the “Percent Effect” value came out at -7.322%.
For `O=C(O)C(F)(F)F.O=C(O)C(F)(F)F.O=C(O)C(F)(F)F.c1ccc(CO[C@@H]2CN(Cc3cccnc3)[C@@H]3COC[C@@H]32)nc1` the value was 110.7%; for `CN1CCN(S(C)(=O)=O)Cc2cccnc21`, 126.5%.
Then `Cl.O=C1NC2(CCNCC2)CC1c1ccccc1` (stereo not given), with -38.6%; and `CC(Cc1c(F)cccc1F)NC(=O)CSCC(N)=O` (stereo not given), with -4.817%.
For `CN(C)C(=O)[C@H]1C[C@H]2OCC[C@H]2N(Cc2ccccn2)C1` the value was -23.53%; for `Cc1noc(C)c1CN1CCOCC12CCN(c1nccs1)CC2.O=C(O)C(F)(F)F`, 98.18%.
`O=C1CSC(c2ccc(O)cc2)c2sccc2N1` (stereo not given): the “Percent Effect” value is given as -5.574%.
For `Cc1ccccc1C1(CN)CCCCC1` the value was 0.8163%; for `Cc1cccc(CN2C(=O)C[C@H]3[C@@H]2CCN3Cc2cccs2)n1.O=C(O)C(F)(F)F.O=C(O)C(F)(F)F`, 4.955%.
Consider `CS(=O)(=O)N1CCOCC2(CN(Cc3ccccn3)CCO2)C1.O=C(O)C(F)(F)F.O=C(O)C(F)(F)F` (stereo not given), for which the “Percent Effect” value is reported as -5.644%.
Consider `c1ccc(CCN2C[C@@H]3OCCN(c4ncccn4)[C@@H]3C2)cc1`, for which the “Percent Effect” value is 21.57%.
Then `Cc1c(CC(=O)N2CCN(CC(F)(F)F)CC2)nnn1-c1ccccc1`, with -7.021%.
For `COC1CCC[C@@H]2CN(Cc3csc(C)n3)C[C@H]12.O=C(O)C(F)(F)F` (stereo not given in full), the “Percent Effect” value was -10.37%.
For `CCc1noc(CN(C)CCC(=O)Nc2ccc(C#N)c(Cl)c2)n1` the value was 4.268%; for `CCc1cc(N2CCNCC2)n2nc(C)c(C)c2n1`, -8.161%.
Regarding `CCOCC(O)CN1CCN(C(=O)Cc2ccccc2Cl)CC1` (stereo not given), the “Percent Effect” value is on record as -8.97%.
For `CCOCc1nc2c(c(N3CCN4CCCC4C3)n1)CCNCC2` (stereo not given) the value was 3.786%; for `Cc1nc(CN2C[C@@H]3CN(C(=O)c4ccncc4)C[C@@H]3C2)cs1`, 103.2%; for `O=C1NCCC12CN(CC1CC1)CC21CCNCC1` (stereo not given), -8.947%.
Then `CC(C)NC(=O)CN1CCSC2(CCCCC2)C1`, with -91.97%; and `CCCN1CCC(c2nc3ccc(C)cn3n2)CC1.O=C(O)C(F)(F)F`, with 104.2%; and `CO[C@@H]1CCN(S(=O)(=O)N(C)C)[C@@H]2CN(Cc3cccnc3)C[C@@H]21.O=C(O)C(F)(F)F.O=C(O)C(F)(F)F`, with -16.98%.
For `CCCS(=O)(=O)N1CCOC2(CCCN(Cc3ccccn3)C2)C1.O=C(O)C(F)(F)F` (stereo not given) the value was 106.1%.
With `O=C(COc1ccc(Cl)cc1Cl)N1CCCSCC1CN1CCOCC1` (stereo not given), the “Percent Effect” value was -6.318%.
For `Cc1ccc(N2CCO[C@H]3CN(Cc4ccccn4)C[C@H]32)nn1.O=C(O)C(F)(F)F.O=C(O)C(F)(F)F.O=C(O)C(F)(F)F` the value was -12.44%.
Then `CN(C)[C@@H]1CN(C(=O)Cc2cccc(F)c2)[C@@H]2CCCO[C@H]12.O=C(O)C(F)(F)F`, with 118.8%.
For `Cc1cnc(N2CCC3(CC2)CN(Cc2cccs2)CCO3)nc1.O=C(O)C(F)(F)F.O=C(O)C(F)(F)F` the value was 102.1%; for `CC(=O)N1CC[C@H]2N(C)CC[C@@]2(C(=O)Nc2cccnc2)CC1`, 115.3%.
With `c1cc(CN2CC[C@@H]3CN(c4cncnc4)C[C@@H]3C2)ccn1`, the “Percent Effect” value turned out to be 100.2%.
For `c1cncc(NCCNC2CCCNC2)c1` (stereo not given) the value was 1.696%.
Then `CCN1CCC2(CC1)CC(Nc1ncccn1)CO2` (stereo not given), with -3.551%.
Then `O=C(c1nc(=O)[nH]c2ccccc12)N1CCCC2(CCNC2)C1` (stereo not given), with 12.22%; and `CCS(=O)(=O)N1CCC2(C1)C(=O)N(C)CCN2Cc1ccncc1.O=C(O)C(F)(F)F.O=C(O)C(F)(F)F` (stereo not given), with -0.1551%; and `CCc1ccc2ncn(Cc3ncc[nH]3)c(=O)c2c1`, with 108.2%.
For the compound `CO[C@H]1CN(CC2CC2)[C@@H]2CCCO[C@H]12.O=C(O)C(F)(F)F`, the “Percent Effect” value is 102.7%.
For `c1c[nH]c2nc(C3CCCNC3)nc-2c1` (stereo not given) the value was 109%; for `Cc1cc(CN2C[C@@H]3CCCO[C@@H]3[C@H](N(C)C(C)C)C2)no1.O=C(O)C(F)(F)F.O=C(O)C(F)(F)F`, -6.146%; for `COCCN1CCN(Cc2ccncc2)[C@H]2CS(=O)(=O)C[C@H]21`, 0.5994%.
Consider `COc1ccc(CNC(C)Cn2cccn2)cc1F` (stereo not given), for which the “Percent Effect” value stood at 80.61%.
In the case of `CN(C)C(=O)COC[C@@]12CCC[C@@H]1CNC2.O=C(O)C(F)(F)F`, the “Percent Effect” value came out at -7.185%.
For `COc1cccc(OCC(=O)N2CCCSCC2CN2CCOCC2)c1` (stereo not given) the value was 8.311%; for `CC1C(=O)Nc2cccnc2N1S(=O)(=O)c1ccc(C#N)c(Cl)c1` (stereo not given), 12.36%.
For `CC(C)CN1CCCC2(CCN(c3ccccn3)C2)C1.O=C(O)C(F)(F)F` (stereo not given) the value was 0.9995%; for `CN1CCN(S(=O)(=O)C2CC2)Cc2cccnc21`, 113.9%.
